From PubChem
HSF1 activator – increases HSF-1 driven luciferase reporter signal; NIH3T3-HGL HSF-1 luciferase reporter, MG132, 8 h; 100% = twice DMSO control signal; activation, % at 9 µM; 300,000 tested, 1.7% active;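 active = mean replicate activation of at least 50% with a set share of replicates each reaching 50%; inconclusive = only one of those two conditions met; inactive = mean below 50% and too few replicates reaching it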;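 note: 0% = median of the neutral control wells and 100% = twice that signal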
MITF TRPM1 HTS – increases MITF-driven TRPM1 promoter luciferase signal. activation, % at 12.5 µM. SK-MEL-5 TRPM1-promoter luciferase, 24 h; % of positive control, neutral wells = 0. AID 588334. 300,000 tested, 0.75% active;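 active = mean activation of at least 80% with every replicate also reaching 80%; inconclusive = mean reaches 80% but some replicate falls short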;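 note: 0% = neutral control wells and 100% = parthenolide positive control wells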
HSF1 inh – HSF1 inhibition. NIH3T3-HGL HSE-luciferase, MG132-induced, luminescence 8 h; active compounds read low. activity change, negative = inhibition, % at 7.5 µM (by protocol). 300,000 tested, 0.77% active;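 active = more than half of replicate wells show activity change below -50%, luminescence cut by over half; inconclusive = some wells, but at most half, below -50%; inactive = no replicate well below -50%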;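 note: luciferase reports HSF-1 transcriptional activity via heat shock element; 0% = median of DMSO wells and -100% = zero luminescence signal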
Wnt bcat act – activates Wnt/beta-catenin signaling in a reporter cell assay; activator, plate reader; activation, % at 9.35 µM; 300,000 tested, 1.2% active; in the data active = activation above about 30%, passing the limit was not always enough; inconclusive = no clear call, values can overlap the other calls;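 note: 0% = neutral control wells and 100% = positive control wells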
esBAF inh – blocks esBAF chromatin remodeling in mouse ES cells; reporter increase, % at 12.5 µM; 350,000 tested, 2% active; Bmi1-luciferase knock-in reporter, 24 h; 100% = twice the neutral-well signal; in the data active = activation above about 40%; inconclusive = no clear call, values can overlap the other calls;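 note: 0% = median of the plate's neutral control wells and 100% = double that signal; a rise in the Bmi1 reporter signal indicates esBAF inhibition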
SMARCA2 act – activators of SMARCA2 function | MG213 cells, MMTV-luciferase reporter, dexamethasone, overnight | AID 652017 | activation, % at 9.1 µM | 370,000 tested, 1% active; in the data active = activation above about 7.8%;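 note: 0% = vehicle wells and 100% = reference activator wells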
Starred values were filed as active, the others as inactive; ? = inconclusive; . = not tested or not shown. This is a sample that favours compounds with a hit; in the whole collection about 4.3% have one here.

SMILES	HSF1 activator	MITF TRPM1 HTS	HSF1 inh	Wnt bcat act	esBAF inh	SMARCA2 act
c1ccc2c(C3=NNC(=NC4CCCCC4)SC3)c[nH]c2c1	18	4	13	15	.	5
CCOc1ccc(CCNC(=O)C(O)c2ccccc2)cc1 (stereo not given)	-10	.	2	-1	2	0
CCOC(=O)c1c(C)oc2c1C(=O)c1ccccc1C2=O	26	-95	5	1	49*	2
CC(C)(C)C(=O)N1CCN(CCN2C(=O)c3cccc4cccc(c34)C2=O)CC1	-61	.	-53*	-1	-8	0
C/C(=N\N1CCN(C2c3ccccc3-c3ccccc32)CC1)c1cccnc1	-10	.	-9	.	7	1
CCCC(=O)Nc1ccc2c(c1)C(=O)N(C)[C@@H]1CC[C@@H](CC(=O)NCC3CCCCC3)O[C@@H]1CO2	.	.	.	.	-1	.
COc1cccc(-c2nc(=S)c3c(o2)CCCC3)c1	22	.	16	11	.	6
O=C1C(Nc2ccc(O)cc2)=C/C(=N/S(=O)(=O)c2cccs2)c2ccccc21	-94	-108	-93*	-26	.	-13
O=C(COc1ccc(Br)cc1Br)NC(=O)NC1CCCC1	3	104*	-3	12	.	6
CCCCn1cnc2c(SCc3ccccc3)nc(N)nc21	.	45	.	14	50*	0
CC(=O)Nc1cccc(-c2nc3ccccc3o2)c1	73*	.	22	4	35	0
CCOC(=O)c1c(-c2ccc(C)cc2)cn2ccccc12	78*	8	33	.	4	2
CCS(=O)(=O)c1nc(S(=O)(=O)c2ccc(C)cc2)c(N2CCC(C)CC2)s1	-91	-22	-89*	1	1	-2
COc1ccc(-n2ncc3c(NCc4cccnc4)ncnc32)cc1	34	68	16	43*	55*	3
COC(=O)c1ccc2c(=O)n(CC3CCCO3)c(SCC(=O)Nc3ccccc3OC)nc2c1 (stereo not given)	55*	.	28	-4	16	1
Cc1ccc(C(=O)COC(=O)c2cn3ccccc3n2)cc1	62*	25	32	-2	26	5
Cc1cc(C)n(CC(C)NC(=O)c2cc(COc3c(F)cccc3F)on2)n1 (stereo not given)	-3	-4	-7	-2	.	0
N/C(=N\OC(=O)Cc1cccs1)c1ccc(Cl)cc1	11	79	-1	34*	81*	4
CCOC(=O)c1cccc(NC(=O)c2cccnc2)c1	-2	-3	0	.	4	6
CO[C@H]1CN(C)C(=O)c2cc(NS(=O)(=O)c3ccc(Cl)cc3)ccc2OC[C@H](C)N(C)C[C@@H]1C	.	.	.	.	2	.
CCOC(=O)c1oc2cccc(O)c2c1C	1	.	-5	.	48*	5
Cc1cc(-c2nc3ccccc3c(=O)o2)ccc1[N+](=O)[O-]	4	11	-7	39*	33	0
O=C(CNc1cccc2ccccc12)N/N=C/c1ccc([N+](=O)[O-])cc1	77*	-11	31	4	-4	0
C[C@@H]1CN([C@@H](C)CO)C(=O)Cc2cc(NC(=O)c3ccncc3)ccc2O[C@@H]1CN(C)Cc1ccc(C(=O)O)cc1	.	.	.	.	1	.
CCCNC(=O)C[C@@H]1CC[C@@H]2[C@H](COC[C@H](O)CN2C(=O)C2CCOCC2)O1	.	.	.	.	-4	.
SMILES	HSF1 activator	MITF TRPM1 HTS	HSF1 inh	Wnt bcat act	esBAF inh	SMARCA2 act
CC(C)(C)NC(=O)COc1ccc(-c2ccccc2)cc1	22	65	10	.	57*	3
O=C(C[C@@H]1C[C@@H]2c3cc(NC(=O)CC4CC4)ccc3O[C@@H]2[C@H](CO)O1)NCc1ccccc1F	.	.	.	.	-9	.
CCC(=O)Nc1ccc2c(c1)OC[C@@H](C)N(C(=O)C1CCC1)C[C@@H](C)[C@@H](OC)CN(C)C2=O	.	.	.	.	-3	.
CC1=NN(C(N)=S)C(=O)C1N=Nc1ccc(S(N)(=O)=O)cc1 (stereo not given)	17	-5	0	-1	2	-1
Cc1cc(C)c2c(N)c(C(=O)Nc3nccs3)sc2n1	33	.	11	39*	-76	4
C[C@@H]1CCCCO[C@@H](CN(C)S(=O)(=O)c2ccc(Cl)cc2)[C@@H](C)CN([C@@H](C)CO)C(=O)c2cc(NC(=O)c3ccncc3)ccc2O1	.	.	.	.	0	.
CCN(CC)S(=O)(=O)c1ccc2c(c1)nc(-c1ccccn1)n2C	26	.	6	17	60*	5
CCN(CC)CCN1C(=O)/C(=C\c2ccc(Cl)c([N+](=O)[O-])c2)SC1=Nc1ccc(OC)cc1	43	-94	61	-11	1	-11
COc1cc(N=CC2=C(O)c3ccccc3C2=O)cc(OC)c1	-5	62	-1	0	43*	-2
CCCN(C)C[C@H]1Oc2cc(C#CCOC)ccc2S(=O)(=O)N([C@@H](C)CO)C[C@H]1C	.	.	.	.	0	.
CCCCCC(=O)NNC(=O)Nc1ccccc1	1	-9	1	.	.	0
Cc1ccc(-c2cc(C(=O)N3CCN(c4ccc(O)cc4)CC3)c3ccccc3n2)cc1	.	40	.	-2	25	1
COc1cc(CN2CCN(c3cccc(C)c3C)CC2)cc(OC)c1O	-74	.	-65*	-2	-5	-1
Cc1ccc2nc(NC(=O)CN3CCN(c4ccccn4)CC3)sc2c1	7	-6	-6	2	0	-2
NC(=O)c1c(NC(=O)c2ccccc2)sc2c1CCC2	49	25	27	65*	?	3
O=C(C[C@H]1CC[C@H]2[C@@H](COC[C@@H](O)CN2Cc2cccc(C(F)(F)F)c2)O1)NCc1ccc(F)cc1	.	.	.	.	3	.
CC(C)Sc1nc2sc(-c3ccccc3)cc2c(=O)n1N	.	11	.	.	0	0
CC(/C=C/C(=O)c1ccc(C)cc1)=C\c1ccccc1	15	-2	9	.	.	2
O=C(C[C@H]1CC[C@@H]2[C@H](COC[C@H](O)CN2C(=O)c2ccccc2)O1)N1CCOCC1	.	.	.	.	-6	.
C[C@H]1CN([C@@H](C)CO)C(=O)c2cccc(NS(=O)(=O)c3cn(C)cn3)c2O[C@@H]1CN(C)C(=O)Nc1ccc2c(c1)OCO2	.	.	.	.	6	.
N/C(=N\OC(=O)c1ccco1)c1cccc(Br)c1	43	56	22	50*	8	4
CO[C@@H]1CN(C)C(=O)c2cc(NC(C)=O)ccc2OC[C@@H](C)N(Cc2ccccc2F)C[C@@H]1C	.	.	.	.	-7	.
CC(=O)c1c(C)[nH]c(C(=O)COC(=O)c2cccnc2Cl)c1C	.	26	.	16	52*	-2
Cc1ccc(C(=O)Nc2ccc(N3CCOCC3)cc2)cc1	1	67	5	.	56*	2
O=c1cc(CSc2ccc(Cl)cc2)nc(-c2ccccn2)[nH]1	136*	-65	124	-1	5	-10
COc1ccc(-c2csc(C)n2)cc1Br	29	45	19	-2	32	2
